In the library only some 17% were active in any assay of this set; here they are far more common.
TDP1 cell CPT: growth inhibition of DT40 Tdp1-/-;hTDP1 cells with camptothecin (screen for TDP1 inhibitors) | Potency, µM (highest dose often 46.2 µM), for inactives: at the top dose activity change, negative = growth inhibition, most hits filed as inhibitors | chicken DT40 Tdp1-/-;hTDP1 cells + 20 nM CPT, ATP luminescence, 48 h | AID 686979 | 420,000 tested, 12% active; further: on the % scale 0 is the no-effect control and ±100 the full control effect; nearly all actives have a fitted effect of over 55% in size
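Cell growth measured by CellTiter-Glo luminescence after a minimum 48 h, 37 C compound exposure with 20 nM CPT in Tdp1-knockout DT40 cells stably expressing hTDP1, seeded 400/well; qHTS titration format.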
HepG2 tox: HepG2 cytotoxicity, counter-screen for TGF-b inhibitors; HepG2 CAGA-GFP viability, ATP luminescence, 18 h; Potency, µM (top dose mostly 46.1 µM), for the others: at the top dose activity change, negative = cytotoxicity, most hits filed as cytotoxic; 410,000 tested, 0.76% active
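HepG2 CAGA-GFP cells (1000/well, DMEM with 1% FBS) received compound, then TGF-beta at 500 pg/mL final, and were incubated 18 hours at 37 degrees C. Viability was read by CellTiter-Glo luminescence. Media-only wells were set as complete cell-killing and DMSO as no toxicity.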
DT40 TDP1 no CPT: qHTS for Inhibitors of human tyrosyl-DNA phosphodiesterase 1 (TDP1): qHTS in cells in absence of CPT; DT40 Tdp1-/- hTDP1 cells, no CPT, ATP luminescence, 48 h; Potency, µM (top dose mostly 46.2 µM), for inactives: at the highest dose activity change, negative = growth inhibition, actives largely listed as inhibitors; 420,000 tested, 15% active; AID 686978, 2013; further: on the % scale 0 is the no-effect control and ±100 the full control effect; nearly all actives have a fitted effect of over 55% in size
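Growth of hTDP1-complemented DT40 Tdp1-knockout cells is measured by ATP luminescence after at least 48 hr compound exposure at 37 °C, with DMSO substituting for the 20 nM CPT used in the parallel screen.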
ATXN viability: reduces viability in counter-screen for ATXN expression inhibitors; Potency, µM (doses to about 56.7 µM), most hits filed as cytotoxic; S2 cells (HEK-293 line with an ATXN2-luciferase reporter) viability, CellTiter-Fluor protease fluorescence, 24 h; 400,000 tested, 0.49% active; further: nearly all actives have a fitted effect of over 40% in size
ATXN2 expr inh: ATXN2 expression inhibition. HEK-293 ATXN2-luciferase reporter, luminescence, 24 h. Potency, µM (top dose mostly 57 µM), without a hit: at the top dose activity change, negative = inhibition, most hits filed as inhibitors. 360,000 tested, 0.72% active. AID 1745845; further: on the % scale 0 is the no-effect control and ±100 the full control effect; nearly all actives have a fitted effect of over 55% in size
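ATXN2-luciferase reporter cells (luciferase flanked by upstream and downstream ATXN2 gene portions) were treated 24 h at 37 °C with compounds at up to 57 uM. SteadyGlo luminescence gave expression; GF-AFC fluorescence gave viability.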
TGFb SMAD3 inh: inhibitors of TGF-b signaling | AID 588855 | Potency, µM (series often up to 46.1 µM), for inactives: at the highest dose activity, negative = inhibition, actives largely listed as inhibitors | 410,000 tested, 1.2% active | HepG2 CAGA-GFP TGF-b/SMAD3 reporter, GFP fluorescence, 18 h; TGF-beta stimulated, 500 pg/mL final; further: on the % scale 0 is the no-effect control and ±100 the full control effect; nearly all actives have a fitted effect of over 65% in size
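First, reporter cells (HEPG2 CAGA-GFP) rested 2 h at 37 degrees C. Next, compounds were pinned in and TGF-beta added to 500 pg/mL final. After 18 h, GFP was imaged per cell and summed per well.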
* = called active by the depositor. The call rests on the fitted dose curve; in most records, active means well fitted curve in the direction sought with a large enough effect; inconclusive means small, poorly fitted or top-dose-only effect, or another doubt; inactive means no such curve, though single readings can be large; an effect the other way counts as inactive or inconclusive. Potency means the concentration at half of the fitted maximal effect.

How did COc1cccc(CNC(=O)CCC2CCCN(C(=O)c3cc4ccccc4o3)C2)c1 (stereo not given) do in these assays?
TDP1 cell CPT: inconclusive; HepG2 tox: -18%; DT40 TDP1 no CPT: 13µM*; ATXN viability: inactive; ATXN2 expr inh: -5%; TGFb SMAD3 inh: -19%

Results for COc1ccccc1/C=C1\Oc2cc(OC(=O)N3CCOCC3)ccc2C1=O ?
TDP1 cell CPT: 15µM*; HepG2 tox: -3%; DT40 TDP1 no CPT: 23µM*; ATXN viability: inactive; TGFb SMAD3 inh: -5%

Results for O=C(CCNS(=O)(=O)c1ccc(Br)cc1)NC1CCN(Cc2ccccc2)CC1 ?
TDP1 cell CPT: inconclusive; HepG2 tox: -18%; DT40 TDP1 no CPT: 13µM*; ATXN viability: inactive; ATXN2 expr inh: -20%; TGFb SMAD3 inh: 11%

What do the screens show for `CN(C)S(=O)(=O)Oc1cccc(C(=O)Nc2ccc(Cl)cc2)c1`?
TDP1 cell CPT: 8.2µM*; HepG2 tox: -16%; DT40 TDP1 no CPT: 12µM*; ATXN viability: inconclusive; ATXN2 expr inh: 42%; TGFb SMAD3 inh: inconclusive

What do the screens show for `C=C(C)Cn1c(SCC#N)nc2ccccc2c1=O`?
TDP1 cell CPT: -5%; HepG2 tox: -8%; DT40 TDP1 no CPT: -20%; ATXN viability: inactive; ATXN2 expr inh: 8%; TGFb SMAD3 inh: 11%

How did CCCn1nnnc1NC(=O)COc1ccc(CC)cc1 do in these assays?
TDP1 cell CPT: 1%; HepG2 tox: -16%; DT40 TDP1 no CPT: -6%; ATXN viability: inconclusive; ATXN2 expr inh: -22%; TGFb SMAD3 inh: -23%

What do the screens show for `COc1ccccc1Cc1nc2ccccc2[nH]c1=O`?
TDP1 cell CPT: 4%; HepG2 tox: -6%; DT40 TDP1 no CPT: 7%; ATXN viability: inactive; ATXN2 expr inh: 9%; TGFb SMAD3 inh: 4%

What do the screens show for `Cc1ccc(NC(=O)/C(C#N)=C/c2ccc(C)s2)c(C)c1`?
TDP1 cell CPT: 1%; HepG2 tox: 2%; DT40 TDP1 no CPT: -22%; ATXN viability: inactive; ATXN2 expr inh: 23%; TGFb SMAD3 inh: 31%

What do the screens show for `COc1ccc(Cl)cc1NC(=O)NCCc1c(C)nn(C)c1C`?
TDP1 cell CPT: inconclusive; HepG2 tox: -4%; DT40 TDP1 no CPT: 16µM*; ATXN viability: inactive; ATXN2 expr inh: -7%; TGFb SMAD3 inh: -18%

What do the screens show for `CC(=O)N1c2ccc(S(=O)(=O)NCC3CCC(C(=O)Nc4cccc(F)c4)CC3)cc2CC1C` (stereo not given)?
TDP1 cell CPT: 3.3µM*; HepG2 tox: -46%; DT40 TDP1 no CPT: 12µM*; TGFb SMAD3 inh: -25%

How did CC(C)Cn1c(=O)c(C(=O)Nc2cnccn2)c(O)c2ccccc21 do in these assays?
TDP1 cell CPT: inconclusive; HepG2 tox: -12%; DT40 TDP1 no CPT: 26µM*; ATXN viability: inactive; ATXN2 expr inh: -3%; TGFb SMAD3 inh: 9%

What do the screens show for `CCOC(=O)c1[nH]cnc1C(=O)N1CCC(C)CC1`?
TDP1 cell CPT: 11%; HepG2 tox: -17%; DT40 TDP1 no CPT: 3%; ATXN viability: inactive; ATXN2 expr inh: 1%; TGFb SMAD3 inh: -15%

How did Nc1nc2ccc(Cl)cc2cc1C(=O)NC1CC1 do in these assays?
TDP1 cell CPT: -9%; DT40 TDP1 no CPT: -16%; ATXN viability: inactive; ATXN2 expr inh: 9%

How did O=C1C(Cc2ccc(O)cc2)NC(=S)N1C1CCCCC1 (stereo not given) do in these assays?
TDP1 cell CPT: -20%; HepG2 tox: 10%; DT40 TDP1 no CPT: -24%; ATXN viability: inactive; ATXN2 expr inh: 1%; TGFb SMAD3 inh: 2%

What do the screens show for `CCOc1ccc(CCN2C(=O)C(=O)N([C@@H](CC(C)C)CN3CCC[C@@H]3CN3C(=O)C(=O)NC[C@@H]3Cc3ccccc3)C[C@@H]2CC(C)C)cc1`?
TDP1 cell CPT: inconclusive; HepG2 tox: -37%; DT40 TDP1 no CPT: 23µM*; ATXN2 expr inh: inconclusive; TGFb SMAD3 inh: 10µM*

What do the screens show for `Nc1nc2ccccc2[nH]1`?
TDP1 cell CPT: 17%; HepG2 tox: 2%; DT40 TDP1 no CPT: 9%; ATXN viability: inactive; ATXN2 expr inh: 15%; TGFb SMAD3 inh: 0%

How did CC(C)(C)OC(=O)NCc1ccc(NC(=O)c2nc[nH]c2C(=O)NCCCCCCNC(=O)c2[nH]cnc2C(=O)Nc2ccc(CNC(=O)OC(C)(C)C)cc2)cc1 do in these assays?
TDP1 cell CPT: 5.8µM*; HepG2 tox: 21%; DT40 TDP1 no CPT: 5.8µM*; ATXN viability: inactive; ATXN2 expr inh: 6%; TGFb SMAD3 inh: inconclusive

How did Cc1cccc(NC(=O)C(=O)NCC(c2cccnc2)N2CCN(Cc3ccccc3)CC2)c1 (stereo not given) do in these assays?
TDP1 cell CPT: 23µM*; HepG2 tox: -11%; DT40 TDP1 no CPT: 16µM*; ATXN viability: inactive; ATXN2 expr inh: -14%; TGFb SMAD3 inh: -22%

How did CCNc1ncc2ncc(=O)n(C[C@H]3CCCO3)c2n1 do in these assays?
TDP1 cell CPT: 12µM*; DT40 TDP1 no CPT: 21µM*

What do the screens show for `CC(Sc1nnnn1-c1ccccc1)C(=O)Nc1ccc(Cl)cn1` (stereo not given)?
TDP1 cell CPT: 0%; HepG2 tox: -3%; DT40 TDP1 no CPT: -27%; ATXN viability: inactive; ATXN2 expr inh: -3%; TGFb SMAD3 inh: -19%

Results for O=C(c1ccc(CSc2nc3ccncc3n2Cc2ccccc2F)cc1)N1CCCCCC1 ?
TDP1 cell CPT: inconclusive; HepG2 tox: -13%; DT40 TDP1 no CPT: 26µM*; ATXN viability: inactive; ATXN2 expr inh: -14%; TGFb SMAD3 inh: inconclusive

Results for CCOC(=O)C1=C[C@@H](CC)N(S(=O)(=O)c2ccccc2)[C@H]1c1ccccc1 ?
TDP1 cell CPT: inconclusive; HepG2 tox: -6%; DT40 TDP1 no CPT: 18µM*; ATXN viability: inactive; ATXN2 expr inh: 2%; TGFb SMAD3 inh: inconclusive

How did O=C(NCc1ccc(F)cc1)c1c(O)nc2ccccn2c1=O do in these assays?
TDP1 cell CPT: inconclusive; HepG2 tox: -15%; DT40 TDP1 no CPT: 21µM*; ATXN viability: inactive; ATXN2 expr inh: 4%; TGFb SMAD3 inh: -4%

What do the screens show for `O=C(CN1CCN(Cc2ccc(Cl)cc2)CC1)N/N=C/c1cccs1`?
TDP1 cell CPT: -4%; HepG2 tox: -7%; DT40 TDP1 no CPT: -24%; ATXN viability: inactive; ATXN2 expr inh: -15%; TGFb SMAD3 inh: -2%

Compound activity as filed in PubChem.
